According to PubChem BioAssay (NCI):
Compounds without any hit were thinned out: in the full panel of roughly 83,000, 20% have a hit.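 Each cell line was grown in a 96-well plate and treated with one concentration of compound for 48 hours. Values below 10 were considered active.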 Values without a mark were called inactive. Calls of active or inactive are those of the source.

Legend:
Experiment in all cases: NCI-60 one-dose screen, 48 h (100 = growth as untreated, 0 = no growth, -100 = all killed)
Details in all cases: 10 µM unless noted
[1] = tested on: HCT-15 colon
[2] = tested on: HT29 colon
[3] = tested on: SNB-75 CNS
[4] = tested on: SNB-19 CNS
[5] = tested on: U251 CNS
[6] = tested on: PC-3 prostate
[7] = tested on: SK-MEL-5 melanoma
[8] = tested on: UACC-62 melanoma
[9] = tested on: LOX IMVI melanoma
[10] = tested on: SK-MEL-28 melanoma

Compound	growth [1]	growth [2]	growth [3]	growth [4]	growth [5]	growth [6]	growth [7]	growth [8]	growth [9]	growth [10]
Cc1cc2c3c(cccc3c1)C(=O)c1ccccc1-2	93.5%	94.9%	111%	97.8%	98.8%	93.6%	95.2%	85.1%	86.8%	105%
NC(=O)c1c(OCc2c(F)cc(Br)cc2F)nsc1NC(=O)NCCCCN1CCCC1	5.99% (active)	-38.9% (active)	-79.9% (active)	5.06% (active)	-83.3% (active)	3.22% (active)	-99.1% (active)	-75.6% (active)	-90.6% (active)	-74.6% (active)
O=C(Cc1ccc(-c2ccc(OCCN3CCOCC3)cc2)cn1)NCc1ccccc1	7.16% (active)	4.32% (active)	15.3%	14.1%	3.6% (active)	15.2%	-39.8% (active)	29%	17.5%	36.1%
N#CC(C#N)=NO	104%	91.7%	89.1%	102%	95.2%	71.8%	108%	102%	95.8%	110%
Cc1ccc(NC(=O)c2ccc(CN3CCN(C)CC3)cc2)cc1Nc1nc(-c2cccnc2)cs1	16.1%	6.04% (active)	64.8%	46.3%	6.69% (active)	35.9%	-0.29% (active)	58.4%	-27.3% (active)	-10.3% (active)
C=CC(=O)N1CCC[C@@H](n2nc(-c3ccc(Oc4ccccc4)cc3)c3c(N)ncnc32)C1	72.6%	30.1%	19.6%	49.8%	48.1%	57.2%	56.1%	20.6%	24.3%	79.2%
OCCNC(=S)Nc1ccc(-c2nc(N3C[C@H]4CC[C@@H](C3)O4)c3cccn3n2)cc1	13%	20.1%	-30.4% (active)	0.975% (active)	7.99% (active)	9.91% (active)	-34.8% (active)	-36.5% (active)	1.79% (active)	-5.35% (active)
O=C(Nc1ccc(C2=NCCCN2)cc1)c1ccc(C(=O)Nc2ccc(C3=NCCCN3)cc2)nc1	108%	109%	87%	96.8%	105%	106%	99.3%	99.5%	105%	120%
O=C(O)c1ccc(Nc2ncc3c(n2)-c2ccc(Cl)cc2C(c2c(F)cccc2F)=NC3)cc1	50.5%	30.2%	48.8%	54.6%	42.5%	51.3%	60.6%	51.6%	33%	75.1%
C=CC(=O)Nc1cc(Nc2nccc(-c3cn(C)c4ccccc34)n2)c(OC)cc1N(C)CCN(C)C	-63.9% (active)	-61.2% (active)	-6.88% (active)	-7.94% (active)	-72.7% (active)	-52.6% (active)	-96.5% (active)	-68.8% (active)	-84.6% (active)	-87.2% (active)
Nc1c(C(=O)c2ccccc2)sc2nc(-c3cccs3)ccc12	24.7%	5.02% (active)	32.4%	36.1%	17.6%	23%	17.5%	11.8%	44.8%	72.6%
Cc1cc(O)cc(-c2c(-c3ccnc(-c4cccnc4)c3)cnn2C)c1	74%	60.7%	16.4%	96.4%	69.3%	47.8%	56.5%	62.1%	61.5%	60.8%
